Where “and” joins values, the source holds several entries; their conditions need not be identical. Equal values may be shown once. Out of some 5,500 compounds screened, about 2,000 (36%) were called active. Not shown: some 18% with an inconclusive outcome. Rule as the data show it: active = normalized growth mostly below about 0.91 (no sharp cut-off); inconclusive = no clear call, values can overlap the other calls; inactive = mostly above about 0.92. The list shows a part of the results.
Experiment: chemical genetic growth profiling, strain panel (AID 1159580);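 also: tested at 20 µM; growth read once vehicle control cultures reached saturation at 30 °C; 1 = growth at the plate median or of vehicle wells; lower values mean less growth of the strain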
Conditions: S. cerevisiae deletion strains, growth OD

Measured: normalized growth

CC1=C(C(=O)O)N2C(=O)[C@@H](NC(=O)[C@@H](N)c3ccc(O)cc3)[C@H]2SC1
inactive: locus YAL013W, strain DEP1, active compounds read low 0.993 | locus YAL021C, strain ccr4, active compounds read low 1.02 | locus YAL026C, strain drs2, active compounds read low 1.04 | locus YAL030W, strain snc1, active compounds read low 1.03 | locus YBL061C, strain skt5, active compounds read low 1.03 | locus YBR009C, strain hhf1, active compounds read low 1.03 | locus YBR021W, strain FUR4, active compounds read low 1.01 | locus YBR023C, strain chs3, active compounds read low 1.06 | locus YBR171W, strain sec66, active compounds read low 1.03 | locus YBR229C, strain ROT2, active compounds read low 0.958 | locus YBR231C, strain swc5, active compounds read low 1.04 | locus YBR279W, strain paf1, active compounds read low 1.02 | locus YCL011C, strain gbp2, active compounds read low 1.01 | locus YCL016C, strain dcc1, active compounds read low 1.03 | locus YCL029C, strain bik1, active compounds read low 0.984 | locus YCL061C, strain MRC1, active compounds read low 1.04 | locus YCL069W, strain vba3, active compounds read low 1.03 | locus YCR088W, strain abp1, active compounds read low 1.02 | locus YDL005C, strain med2, active compounds read low 1.03 | locus YDL035C, strain GPR1, active compounds read low 0.956 | locus YDL040C, strain nat1, active compounds read low 1.02 | locus YDL074C, strain BRE1, active compounds read low 1.01 | locus YDL101C, strain DUN1, active compounds read low 0.99 | locus YDL185W, strain tfp1, active compounds read low 0.953 | locus YDL192W, strain arf1, active compounds read low 0.971 | locus YDR001C, strain nth1, active compounds read low 1.04 | locus YDR069C, strain doa4, active compounds read low 1.05 | locus YDR101C, strain arx1, active compounds read low 0.965 | locus YDR137W, strain rgp1, active compounds read low 1.03 | locus YDR150W, strain NUM1, active compounds read low 0.985 | locus YDR159W, strain sac3, active compounds read low 1.04 | locus YDR162C, strain NBP2, active compounds read low 0.967 | locus YDR195W, strain ref2 1 | locus YDR297W, strain sur2, active compounds read low 1.03 | locus YDR318W, strain mcm21, active compounds read low 0.994 | locus YDR334W, strain swr1, active compounds read low 1.03 | locus YDR335W, strain msn5, active compounds read low 1.02 | locus YDR388W, active compounds read low 0.979 | locus YDR392W, strain spt3, active compounds read low 1.05 | locus YDR502C, strain sam2, active compounds read low 0.984 | locus YEL003W, strain gim4, active compounds read low 1.03 | locus YEL037C, strain rad23, active compounds read low 1.03 | locus YEL061C, strain CIN8 (second series), active compounds read low 1.04 | locus YEL061C, strain CIN8, active compounds read low 0.988 | locus YER015W, strain faa2, active compounds read low 1.01 | locus YER016W, strain bim1, active compounds read low 1.02 | locus YER110C, active compounds read low 0.973 | locus YER111C, strain swi4, active compounds read low 1.03 | locus YER155C, strain BEM2 (second series), active compounds read low 1.07 | locus YER155C, strain BEM2, active compounds read low 0.995 | locus YER167W, strain BCK2, active compounds read low 0.995 | locus YFR010W, strain ubp6, active compounds read low 1.06 | locus YGL078C, strain dbp3, active compounds read low 1 | locus YGL086W, strain mad1, active compounds read low 0.982 | locus YGL167C, strain pmr1, active compounds read low 1.03 | locus YGL173C, strain kem1, active compounds read low 1.04 | locus YGL227W, strain vid30, active compounds read low 1.03 | locus YGL240W, strain doc1, active compounds read low 1.03 | locus YGL248W, strain PDE1, active compounds read low 1.01 | locus YGL253W, strain hxk2, active compounds read low 1.02 | locus YGR135W, strain pre9, active compounds read low 1.03 | locus YGR229C, strain SMI1, active compounds read low 0.978 | locus YGR252W, strain gcn5, active compounds read low 0.999 | locus YHR013C, strain ard1, active compounds read low 1.06 | locus YHR027C, strain rpn1, active compounds read low 1.02 | locus YHR030C, strain SLT2, active compounds read low 0.986 and 0.97 | locus YHR079C, strain IRE1 (second series), active compounds read low 0.985 | locus YHR079C, strain IRE1, active compounds read low 0.99 | locus YHR094C, strain hxt1, active compounds read low 0.983 | locus YHR129C, strain ARP1, active compounds read low 0.987 | locus YHR142W, strain chs7, active compounds read low 1.04 | locus YHR200W, strain rpn10, active compounds read low 0.967 | locus YIL066C, strain RNR3, active compounds read low 0.98 | locus YIL073C, strain SPO22, active compounds read low 0.981 | locus YIL125W, strain kgd1, active compounds read low 0.988 | locus YIR030C, strain dcg1, active compounds read low 0.982 | locus YJL092W, strain hpr5, active compounds read low 1.04 | locus YJL095W, strain BCK1 (second series), active compounds read low 1.02 | locus YJL095W, strain BCK1, active compounds read low 1.05 and 0.976 | locus YJL115W, strain asf1, active compounds read low 1.04 | locus YJL129C, strain trk1, active compounds read low 1.04 | locus YJL134W, strain LCB3, active compounds read low 0.983 | locus YJL154C, strain vps35, active compounds read low 1.01 | locus YJL164C, strain tpk1, active compounds read low 1.03 | locus YJL166W, strain qcr8, active compounds read low 1.03 | locus YJL168C, strain set2, active compounds read low 0.982 | locus YJL187C, strain SWE1 (second series), active compounds read low 1 | locus YJR043C, strain POL32, active compounds read low 0.97 | locus YJR066W, strain TOR1, active compounds read low 0.979 | locus YKL009W, strain mrt4, active compounds read low 1.05 | locus YKL068W, active compounds read low 0.978 | locus YKL085W, strain MDH1 (second series), active compounds read low 0.991 | locus YKL085W, strain MDH1, active compounds read low 0.991 | locus YKL160W, strain elf1, active compounds read low 1.02 | locus YKR001C, strain vps1, active compounds read low 0.993 | locus YKR026C, strain gcn3, active compounds read low 0.999 | locus YKR091W, strain srl3, active compounds read low 1.03 | locus YLL001W, strain dnm1, active compounds read low 1.04 | locus YLL026W, active compounds read low 1.03 | locus YLL041C, strain sdh2, active compounds read low 1.03 | locus YLR027C, strain aat2, active compounds read low 1.03 | locus YLR039C, strain RIC1, active compounds read low 0.992 | locus YLR058C, strain SHM2, active compounds read low 0.988 | locus YLR102C, strain apc9, active compounds read low 0.985 | locus YLR113W, strain HOG1, active compounds read low 0.932 | locus YLR221C, strain rsa3, active compounds read low 1.04 | locus YLR258W, strain gsy2, active compounds read low 1.02 | locus YLR262C, strain YPT6 (second series), active compounds read low 1.07 | locus YLR262C, strain YPT6, active compounds read low 0.941 | locus YLR268W, strain sec22, active compounds read low 0.977 | locus YLR320W, strain mms22, active compounds read low 1.03 | locus YLR330W, strain CHS5, active compounds read low 0.988 | locus YLR342W, strain FKS1 (second series), active compounds read low 0.979 | locus YLR342W, strain FKS1, active compounds read low 1.03 | locus YLR357W, strain rsc2, active compounds read low 1.04 | locus YLR370C, strain arc18, active compounds read low 1.02 | locus YLR371W, strain rom2, active compounds read low 0.968 | locus YLR384C, strain iki3, active compounds read low 1.03 | locus YLR418C, strain cdc73, active compounds read low 1.02 | locus YML016C, strain PPZ1, active compounds read low 0.99 | locus YML032C, strain rad52, active compounds read low 0.984 | locus YML120C, strain ndi1, active compounds read low 1.03 | locus YML124C, strain tub3, active compounds read low 0.981 | locus YMR058W, strain fet3, active compounds read low 1 | locus YMR078C, strain ctf18, active compounds read low 0.982 | locus YMR125W, strain sto1, active compounds read low 1.04 | locus YMR129W, active compounds read low 1.03 | locus YMR205C, strain PFK2, active compounds read low 1.03 | locus YMR223W, strain ubp8, active compounds read low 1.01 | locus YMR231W, strain pep5, active compounds read low 1.02 | locus YMR263W, strain SAP30, active compounds read low 0.996 | locus YMR307W, strain GAS1, active compounds read low 0.967 | locus YNL067W, strain RPL9B, active compounds read low 1 | locus YNL071W, strain lat1, active compounds read low 1.02 | locus YNL128W, strain TEP1, active compounds read low 0.983 | locus YNL183C, strain NPR1, active compounds read low 0.929 | locus YNL209W, strain ssb2, active compounds read low 1.01 | locus YNL233W, strain BNI4, active compounds read low 1.02 | locus YNL248C, strain rpa49, active compounds read low 1.04 | locus YNL250W, strain rad50, active compounds read low 0.984 | locus YNL271C, strain bni1, active compounds read low 0.984 | locus YNL298W, strain CLA4, active compounds read low 0.981 | locus YNL307C, strain MCK1, active compounds read low 0.983 | locus YNL322C, strain KRE1 (second series), active compounds read low 1.03 | locus YNL322C, strain KRE1, active compounds read low 0.998 | locus YNR049C, strain mso1, active compounds read low 1.03 | locus YNR052C, strain pop2, active compounds read low 0.982 | locus YOL006C, strain TOP1, active compounds read low 1.1 | locus YOL012C, strain htz1 0.974 | locus YOL147C, strain pex11, active compounds read low 0.994 | locus YOR001W, strain rrp6, active compounds read low 1.06 | locus YOR061W, strain CKA2, active compounds read low 0.968 | locus YOR069W, strain VPS5, active compounds read low 0.987 | locus YOR070C, strain gyp1, active compounds read low 1.02 | locus YOR080W, strain dia2, active compounds read low 1.03 | locus YOR083W, strain WHI5, active compounds read low 1.03 | locus YOR106W, strain vam3, active compounds read low 1.03 | locus YOR136W, strain idh2, active compounds read low 0.978 | locus YOR144C, strain elg1, active compounds read low 0.981 | locus YOR184W, strain ser1, active compounds read low 0.988 | locus YOR231W, strain MKK1, active compounds read low 0.966 | locus YOR265W, strain rbl2, active compounds read low 1.02 | locus YOR270C, strain vph1, active compounds read low 1.04 | locus YOR290C, strain snf2, active compounds read low 1.03 | locus YOR316C, strain cot1, active compounds read low 0.957 | locus YPL051W, strain arl3, active compounds read low 1.04 | locus YPL078C, strain atp4, active compounds read low 1.05 | locus YPL106C, strain sse1, active compounds read low 1.02 | locus YPL240C, strain hsp82, active compounds read low 1.02 | locus YPL241C, strain CIN2, active compounds read low 0.989 | locus YPL256C, strain CLN2, active compounds read low 0.976 | locus YPR119W, strain clb2, active compounds read low 0.972 | locus YPR141C, strain kar3, active compounds read low 0.958 | locus YPR163C, strain tif3, active compounds read low 0.981 | locus YPR167C, strain met16, active compounds read low 0.989 | strain wtn01, active compounds read low 0.987
